From PubChem BioAssay AID743398 (Broad Institute, 2014)
Screen size: about 300,000 compounds; about 3,600 (1.2%) were called active. This is one part of a sample in which actives are shown more often than they occur. Cut-off read from the data, not from the text of the source: active = activation above about 30% (passing the limit was not always enough); inconclusive = no clear call, values can overlap the other calls.

Assay: Wnt/beta-catenin pathway activators, primary screen, cell-based, plate reader, single point (AID 743398);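 note: 0% = neutral control wells and 100% = positive control wells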
Conditions: Wnt/beta-catenin reporter cell assay, activator, at 9.35 µM, stronger effect = higher value

activation, inactive:
COc1ccc(C(=O)N2CCCCC2c2cc(C(=O)Nc3ccccc3)no2)cc1 (stereo not given) -2.86%, COc1cccc(C(O)c2ncc(-c3ccc4ccccc4c3)[nH]2)c1 (stereo not given) 0.0285%, O=C(NCc1cccnc1)c1cccc(-c2cc3ccccc3oc2=O)c1 -9.13%, Cc1ccc(-c2nc3c(Cl)cc(C(F)(F)F)cn3c2Cc2cccc(Cl)c2)cc1 -3.09%, COC(=O)c1sccc1NC(=O)c1ccc(Cl)cc1 -0.421%, CCc1ccc(C2=CC(=O)CC(C)(C)C2=O)cc1 -1.61%, COC(=O)c1cc2c(c3c4cc(F)ccc4n(S(=O)(=O)c4ccccc4)c13)C(=O)N(Cc1ccccc1OC)C2 -6.32%, CCOC(=O)c1cc2c(nc1NC(=S)Nc1ccccc1)CC(C)(CC)OC2 (stereo not given) 9.37%, O=S(=O)(Nc1ccc2nc(N3CCOCC3)sc2c1)c1ccccc1 29.3%, COc1ccc2oc(-c3cccc(NC(=O)CSc4ccc(Cl)cc4)c3)nc2c1 22.7%, CCOC(=O)/C=C/c1ccccc1O -1.18%, CC1CCN(C(=O)COC(=O)c2cc(=O)[nH]c3ccccc23)CC1 -3.48%, COc1ccc(CC(=O)Nc2nc(-c3ccc(F)c(F)c3)cs2)cc1OC -5.88%, CCCNC(=O)C1(C)CCCN(Cc2cccc(C(F)(F)F)c2)C1 (stereo not given) -4.42%, CSCCC(NC(=O)COc1ccccc1)C(=O)N1CCN(c2cccc(C(F)(F)F)c2)CC1 (stereo not given) -3.61%, Cc1cccc(OCC(=O)Nc2ccccc2F)c1 22.2%, O=C(c1ccc(F)cc1)n1cc(C(=S)N2CCOCC2)c2ccccc21 -0.566%, CC(C)CNC(=O)c1cc(-c2ccc(Br)cc2)on1 26.3%, Cc1ccc(-c2ccc(CN3C(C(C)C)C(=O)N(Cc4cn(CCC5OCCO5)nn4)CCS3(=O)=O)cc2)cc1 (stereo not given) -0.655%, CN(C(=O)CN1CCN(c2cc(-c3ccc(OCc4ccccc4)cc3)ncn2)CC1)c1ccccc1 -1.53%, O=C(NCCCn1ccnc1)c1ccccc1F -0.169%, Cc1cnc(NC(=O)c2ccc(Cl)nc2)s1 29%, Cc1cc(C)n2c(Nc3c(C)cccc3C)c(CCc3ccccc3)nc2n1 -1.15%, Nc1ccn([C@@H]2O[C@H](C(=O)N[C@H]3CCCCNC3=O)[C@@H](O)[C@H]2O)c(=O)n1 -3.4%, COC(=O)c1c(-c2ccc(OC)cc2)c2c(c3c4cc(OC)ccc4n(S(=O)(=O)c4ccc(F)cc4)c13)C(=O)N(C)C2 -8.37%, O=C(N/N=C/c1ccc(O)cc1)/C(=C/c1ccc([N+](=O)[O-])cc1)NC(=O)c1ccccc1 0.356%, CCOC(=O)c1ccc(NC(=S)Nc2cc(C)cc(C)n2)cc1 -1.38%, Cc1cc(Cl)ccc1C(=O)C1CCCN(C(=O)c2ccc3c(c2)OCO3)C1 (stereo not given) -2.01%, O=C(Nc1ncccc1O)c1ccc(C(=O)c2ccccc2)cc1 21.2%, Nc1ccc(-c2nnc(-c3ccccc3)o2)cc1 2.79%, O=C(NCc1ccccc1Cl)c1csc([C@@H]2O[C@H](CO)[C@@H](O)[C@H]2O)n1 -2.52%, COc1cccc(CNC(=O)[C@H]2CCCN2C(=O)[C@H]2CCCN2C(=O)c2ccc(F)cc2)c1 -3.18%, O=C(N/N=C/c1ccco1)c1csc2c1CCCC2 14.7%, O=C(c1ccco1)N1CCN(C(=O)c2cc(-c3ccccc3F)no2)CC1 1.22%, CCNC(=O)C1(C)CCCN(Cc2noc(-c3ccccc3OC)n2)C1 (stereo not given) -3.24%, O=C(CC(CC(=O)c1ccccc1)c1ccco1)c1ccccc1 0.593%, COc1ccc(C2=NN(C(=O)c3cccnc3)C(c3ccccc3)C2)cc1 (stereo not given) 1.72%, COC(=O)[C@@]12C[C@@H](CC(=O)NCCCCc3ccccc3)C(=O)N(Cc3ccccc3)C1=CCC(C)(C)C2 -3.6%, Cc1cccc(-c2nc3ccc(C(=O)NCCN4CCN(C)CC4)cc3nc2-c2cccc(C)c2)c1 2.48%, Cc1ccc(C(=O)Nc2nnc(-c3ccncc3)s2)o1 2.92%, CCOc1cccc2cc(C(=O)OCC(=O)Nc3c(C)cccc3CC)c(=O)oc12 8.56%, COCc1cc(N2CCN(C(=O)OC(C)(C)C)C[C@@H]2C)ccc1N1CCN(Cc2ccccc2)[C@H](C)C1 -6.08%, O=C(Nc1ccc(Cl)c(C(F)(F)F)c1)C1Cc2c(-c3ccccc3Oc3ccccc3)ccnc2O1 (stereo not given) -4.6%, COC(=O)c1ccc(CSc2nncn2N)cc1 -7.5%, CCCCOCC1CN(CCCC)S(=O)(=O)c2c(Oc3ccc(F)cc3)cccc2O1 (stereo not given) -5.54%, CCOC(=O)[C@]12CCCC=C1N(CCC1=CCCCC1)C(=O)[C@H](CC(=O)N1CCN(C(=O)c3ccco3)CC1)C2 -1.88%, COc1ccccc1NC(=O)/C=C/C(=O)O 0.198%, CCN(CC)C(=O)c1sc2nc(-c3ccccc3)ccc2c1N 10.1%, COCCCNC(=O)c1ccc(-c2c(C)noc2C)c2ccoc12 3.17%, COc1ccc(C(=O)NCc2ccc(Cl)cc2)cc1S(=O)(=O)N1CCCC1 -0.0405%, Cc1ccc(NC(=O)Nc2nnc(-c3ccncc3)s2)cc1 0.919%, OC[C@@H]1CN(Cc2ccc(-c3ccccc3)cc2)C[C@H](n2cnc3c(NC4CCCC4)ncnc32)O1 -4.89%, COC(=O)C1=C(C)N(Cc2ccccc2C(F)(F)F)C(=NCC2CC2)NC1c1cccc(Cl)c1 (stereo not given) -1.87%, O=C(c1ccc(N2CCCC2=O)cc1)N1CCN(c2ccc(C(F)(F)F)cc2[N+](=O)[O-])CC1 -1.11%, CCc1ccccc1NC(=O)CSc1nnc(CCNC(=O)OC(C)(C)C)o1 -2.11%, O=C(CSc1nc2ccccc2o1)N1c2ccccc2Sc2ccc(Cl)cc21 -2.83%, CC[C@H](NC(=O)[C@H](Cc1ccccc1)NC(=O)[C@H]1O[C@@H](n2cnc3c(=O)[nH]c(N)nc32)[C@H](O)[C@@H]1O)c1ccccc1 -0.864%, COc1ccc(CN2CCC(C)(Oc3cccc(F)c3)C2)c2ccccc12 (stereo not given) -4.58%, CC1CCCC(C)N1C(=O)COC(=O)c1ccccc1C(=O)c1ccccc1 (stereo not given) -3.33%, O=C(NCCS(=O)(=O)NCc1ccc(Cl)cc1)c1ccccc1 -1.51%, COCc1cc(=O)[nH]c(-c2ccc(C(F)(F)F)cc2)n1 -1.39%, O=C1/C(=C/c2cccs2)CCc2ccccc21 24.6%, COC(=O)c1ccc(OC(=O)c2cnccn2)cc1 -1.23%, Cc1sc2ncnc(N3CCC(C(=O)Nc4ccc(F)cc4Cl)CC3)c2c1C -1.16%, Cc1ccc2nc(CN(C)C(=O)[C@@H](Cc3ccccc3)NC(=O)[C@H]3O[C@@H](n4ccc(=O)[nH]c4=O)[C@H](O)[C@@H]3O)[nH]c2c1 -3.23%, N#CCCN(C(=S)Nc1ccc(Cl)c(Cl)c1)C1CCCCC1 -1.58%, Brc1ccc(COCCc2cn(Cc3ccccc3)c3ccccc23)cc1 11.3%, COc1cccc(CNC(=O)[C@H]2CCCN2C(=O)[C@H]2CCCN2C(=O)C2CCCCC2)c1 0.974%, Cc1ccc(N)cc1CN1CCN(c2ncc(Cc3ccccc3)cn2)CC1 -1.28%, CC(=O)c1ccc(S(=O)(=O)NCC2CCN(C(=O)C(=O)c3cccs3)CC2)cc1 -0.884%, CCCCCCNC(=O)O[C@H]1CN(C(=O)OC(C)C)N(C(=O)OC(C)C)[C@@H]2CN(S(=O)(=O)c3ccc(C)cc3)C[C@]12O -6.88%, CCOC(=O)[C@]12CCCC=C1N(Cc1cccc3ccccc13)C(=O)[C@H](CC(=O)NCC13CC4CC(CC(C4)C1)C3)C2 -3.35%

activation, active:
Cc1sc2ncnc(N3CCC(C(=O)Nc4nc5ccc(Cl)cc5s4)CC3)c2c1C 38.3%, Cc1ccc(Nc2nc(-c3ccc(O)cc3O)cs2)nc1 59.5%, O=C(Cc1ccc(Cl)cc1)c1ccccc1 39.9%, O=C(COC(=O)c1ccc(O)cc1O)c1ccc2c(c1)OCCO2 53.6%, Cc1cc(OCc2cc(C(=O)NCc3cc(C(C)C)no3)no2)cc(C)c1Cl 40.5%, COc1ccc(C2C(C#N)=C(N)N(c3ncn[nH]3)C3=C2C(=O)CCC3)cc1 (stereo not given) 43.2%, CCN(CC)CCOc1ccc2c(c1)C(=NNC(=O)c1ccccn1)c1cc(OCCN(CC)CC)ccc1-2 54.2%, COc1ccc2c(c1)O/C(=C\c1ccccc1O)C2=O 39.8%, Cc1ccc(C(=O)Nc2nc3ccc(Cl)cc3s2)o1 36.2%, O=C(NC1CCCC1)c1cc(-c2ccccc2)on1 46.9%, Cc1nn(-c2ccc([N+](=O)[O-])cc2)c(N)c1-c1ccccc1 37.5%, Cc1cc(NC(=O)CSc2nc3c(cc2C#N)CCCCC3)no1 35.1%, CC(C)(C)C(=O)CSc1nc2ccccc2o1 52.3%, O=C(c1ccc(F)cc1)n1c(=S)nc2ccccn21 55.5%, O=c1oc2ccccc2cc1-c1csc(Nc2ccc(O)cc2)n1 48%, COc1ccc(-c2csc(Nc3cccc(C)n3)n2)cc1OC 50%, CCOC(=O)c1cn[nH]c1NC(=S)Nc1ccccc1 48.2%, COc1cc(/C=N/Nc2nc3ccccc3s2)ccc1O 76.9%
